“And” between values parts separate entries of the source, which are not always exact repeats. Identical values can stand only once. Results filed as inconclusive are left out. Values without a mark were called inactive. The source made the active and inactive calls. The call rests on the fitted dose curve.
Assay: Mouse Th17 T cell differentiation assay for inhibitors of ROR gamma transcriptional activity
Settings: mouse naive CD4 T cells Th17, IL17a-GFP flow cytometry; series mostly up to 20 µM; IL17a-GFP activity, % of control: at the top concentration
Source text: NIH Molecular Libraries Probe Production Network [MLPCN] NIH Chemical Genomics Center [NCGC] MLPCN Grant: R03 DA026211-01 Assay Provider: Dan Littman, New York University Keywords: NIH Roadmap, MLPCN, MLI, MLSMR, qHTS, NCGC, qHTS, nuclear hormone receptor, retinoic acid-related orphan receptor, ROR gamma Assay Overview: The retinoic acid-related orphan receptor (ROR) gamma is a transcription factor that has a central role in the differentiation of Th17 cells, a subset of T helper cells that secrete the inflammatory cytokines IL-17a, IL-17f, and IL-22. Th17 cells have been implicated in graft versus host disease, autoimmune disease and asthma. ROR gamma is induced in naive T helper cells in the presence of TGF-beta combined with IL-6, IL-21, or IL-23, and thereafter directs the expression of the Th17 lineage cytokines. To confirm inhibition of ROR gamma, compounds were tested in a mouse Th17 T cell differentiation assay. Th17 differentiation was tracked by expression of a GFP reporter under the control of the endogenous IL-17a promoter using flow cytometry. Compounds that block ROR gamma activity prevent expression of the IL17a-GFP reporter.
Assay Protocol Summary: Cells from lymph nodes and spleens derived from six to eight week old IL17a-GFP mice (Biocytogen LLC) were used for T cell purification. B220- cells were isolated on an autoMACS Pro with bead depletion of B220+ cells (Miltenyi). Naive CD4+ T cell were further purified as TCRb+CD8- DAPI- CD19- CD4+CD25- CD62L+CD44low/Int by cell sorting on a FACSAria (BD). Cells were cultivated in an incubator at 37 C and 5% CO2 in RPMI 1640 medium (Invitrogen) supplemented with 10% (vol/vol) heat-inactivated FBS (Hyclone), penicillin-streptomycin, 2 mM glutamine and 0.1 mM nonessential amino acids. Cells were seeded on day 0 at a density of 0.4x10^5 cells per ml in 96-well plates coated with anti-CD3e (5 ug/ml) and anti-CD28 (10 ug/ml). Cells were cultured for 4-5 days in Th17 (TGFb (0.3 ng/ml), IL6 (20 ng/ml), anti-IFN-g, and anti-IL-4) condition. At day 1, compounds dissolved in DMSO were added. GFP expression was assayed on day 4 or 5 with DAPI- and PECy7-conjugated CD4+ cells. An LSR II (BD Biosciences) and FlowJo software (Tree Star) were used for flow cytometry. Keywords: NIH Roadmap, MLPCN, MLI, MLSMR, qHTS, NCGC, qHTS, nuclear hormone receptor, retinoic acid-related orphan receptor, ROR gamma

SMILES	IL17a-GFP activity, % of control	Potency
COc1cc(O)c(C(CC(=O)N2CCCC(C)C2)c2ccccc2C)c(OC)c1 (stereo not given)	105%	
COc1cc(O)c(C(CC(=O)N2CCCC(C)C2)c2ccc(C)cc2)c(OC)c1 (stereo not given)		4 µM (active)
COc1cc(O)c(C(CC(=O)N2CC(C)CC(C)C2)c2ccc3c(c2)OCO3)c(OC)c1 (stereo not given)		500 nM (active) and 700 nM (active)
COc1ccc(C(CC(=O)N2CCCC(C)C2)c2c(O)cc(OC)cc2OC)cc1 (stereo not given)		5 µM (active)
COCOc1cc(OC)cc(OC)c1C(CC(=O)N1CC(C)CC(C)C1)c1ccc2c(c1)OCO2 (stereo not given)		1 µM (active)
COc1cc(OC)c(C(CC(=O)N2CC(C)CC(C)C2)c2ccc3c(c2)OCO3)c(OCC(N)=O)c1 (stereo not given)	55.9%	
COc1cc(O)c(C(CC(=O)N2CC(C)CC(C)C2)c2ccc(C)cc2)c(OC)c1 (stereo not given)		0.5 µM (active)
COc1cc(O)c(C(CC(=O)N2CCCC(C)C2)c2ccccc2)c(OC)c1 (stereo not given)	103%	
COc1ccc(C(CC(=O)N2CC(C)CC(C)C2)c2c(O)cc(OC)cc2OC)cc1 (stereo not given)		0.4 µM (active)
COc1cc(OC)c(C(CC(=O)N2CCCC(C)C2)c2ccc3c(c2)OCO3)c(OC)c1 (stereo not given)		2 µM (active)
COc1ccc(C(CC(=O)N2CCCC(C)C2)c2ccc3c(c2)OCO3)c(O)c1 (stereo not given)	102%	
COc1cc(O)c(C(CC(=O)N2CC(C)OC(C)C2)c2ccc3c(c2)OCO3)c(OC)c1 (stereo not given)		0.8 µM (active)
COc1cc(O)c(C(CC(=O)N2CC(C)NC(C)C2)c2ccc3c(c2)OCO3)c(OC)c1 (stereo not given)	87.7%	
COc1cc(O)c(C(CC(=O)N2CC(C)CC(C)C2)c2ccc(O)cc2)c(OC)c1 (stereo not given)		0.3 µM (active)
COc1cccc(O)c1C(CC(=O)N1CCCC(C)C1)c1ccc2c(c1)OCO2 (stereo not given)	55.9%	
COc1cc(OC)c(C(CC(=O)N2CC(C)CC(C)C2)c2ccc3c(c2)OCO3)c(OC)c1 (stereo not given)		0.8 µM (active)
COc1cc(O)c(C(CC(=O)N2C[C@H](C)C[C@H](C)C2)c2ccc3c(c2)OCO3)c(OC)c1 (stereo not given in full)		0.4 µM (active)
COc1cc(O)c(C(CC(=O)N2CCC(C)CC2)c2ccc3c(c2)OCO3)c(OC)c1 (stereo not given)	78.2%	
COc1cc(O)c(C(CC(=O)N2CCCC(C(F)(F)F)C2)c2ccc3c(c2)OCO3)c(OC)c1 (stereo not given)		7 µM (active)
COc1cc(O)c(C(CC(=O)N2CC(C)CC(C)C2)c2ccc3c(c2)OCCO3)c(OC)c1 (stereo not given)		0.3 µM (active)
COc1cc(O)c(C(CC(=O)N2CCCC(C)(C)C2)c2ccc3c(c2)OCO3)c(OC)c1 (stereo not given)		6 µM (active)
COc1cc(O)c(C(CC(=O)N2CCCC(C)C2)c2cccs2)c(OC)c1 (stereo not given)		6 µM (active)
COc1cc(OC)c(C(CC(=O)N2CC(C)CC(C)C2)c2ccc3c(c2)OCO3)c(OCC#N)c1 (stereo not given)		3 µM (active)
COc1cc(O)c(C(CC(=O)N2CC(C)CC(C)C2)c2ccc(N(C)C)cc2)c(OC)c1 (stereo not given)		0.4 µM (active)
COc1ccc(C(CC(=O)N2CCCC(C)C2)c2c(O)cc(OC)cc2OC)c(OC)c1 (stereo not given)	158%	
